# Test results from PubChem BioAssay AID651744 (Broad Institute, 2012).
# About 3,100 (55%) of roughly 5,600 compounds were called active. Inconclusive results (about 3%) are left out. The set was probably picked from earlier hits. Only a sample is shown. A number with no mark means an inactive call.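 Rule for the calls: active = mean loss of cell viability signal at or above a set limit, and enough replicates individually reaching it; inconclusive = meets only the mean limit or only the replicate share; inactive = meets neither condition.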
# Test: NIH/3T3 fibroblast cytotoxicity, confirmation, cytotoxicity control, cell-based, cherry-pick, single point, set 2 (AID 651744);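 note: 0% = median of neutral control wells and 100% = median of positive control wells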
# Conditions: NIH/3T3 viability, CellTiter-Glo ATP luminescence, 90 h; at 24.9 µM; active compounds read high
row,Compound,inhibition
1,C[C@H]1CCCCO[C@H](CN(C)Cc2ccccc2)[C@@H](C)CN([C@@H](C)CO)C(=O)c2cc(NC(=O)c3ccccc3)ccc2O1,40.7% (active)
2,C[C@H]1CN([C@@H](C)CO)C(=O)CCCn2cc(nn2)CO[C@H]1CN(C)C(=O)c1ccccc1,7.66%
3,O=C(Nc1ccc(Cl)cc1)N[C@@H]1CC[C@@H](CCNC(=O)c2ccccc2F)O[C@H]1CO,4.33%
4,O=C(C[C@H]1CC[C@@H]2[C@H](COC[C@H](O)CN2Cc2ccc(Oc3ccccc3)cc2)O1)N1CCN(c2ccccc2)CC1,104% (active)
5,C[C@@H]1CCCCO[C@@H](CN(C)Cc2ccc(Cl)c(Cl)c2)[C@H](C)CN([C@H](C)CO)C(=O)c2cc(NC(=O)Nc3ccc(F)cc3)ccc2O1,1.24%
6,COc1ccc(S(=O)(=O)Nc2ccc3c(c2)C(=O)N([C@H](C)CO)C[C@@H](C)[C@@H](CN(C)CC2CCCCC2)OCCCC[C@@H](C)O3)cc1,107% (active)
7,N#C[C@@H]1[C@H](c2ccc(C#Cc3cccc(F)c3)cc2)[C@@H](CO)N1C(=O)C1CCCC1,105% (active)
8,Cc1ccccc1-c1ccc([C@H]2[C@H]3CN(S(=O)(=O)c4ccc(F)cc4)CCCCN3[C@H]2CO)cc1,103% (active)
9,C[C@@H]1CCCCO[C@H](CN(C)C(=O)CCC(F)(F)F)[C@H](C)CN([C@H](C)CO)C(=O)c2cc(NS(C)(=O)=O)ccc2O1,4.09%
10,C[C@@H]1CN([C@@H](C)CO)C(=O)c2cc(NC(=O)C3CCCCC3)ccc2O[C@@H](C)CCCCO[C@H]1CN(C)Cc1ccncc1,-15.9%
11,Cc1ccc(S(=O)(=O)N(C)C[C@@H]2OCCCC[C@@H](C)Oc3ccc(NS(=O)(=O)c4ccc(F)cc4)cc3C(=O)N([C@H](C)CO)C[C@H]2C)cc1,-22.2%
12,C[C@H](CO)N1C[C@H](C)[C@@H](CN(C)C(=O)C2CCCCC2)Oc2cc(-c3ccccc3)ccc2S1(=O)=O,33.8% (active)
13,C[C@@H]1CN([C@@H](C)CO)S(=O)(=O)c2ccc(-c3ccncc3)cc2O[C@@H]1CN(C)C(=O)Nc1ccc(F)cc1,21.8%
14,C[C@H]1CN([C@@H](C)CO)S(=O)(=O)c2ccc(C3=CCCCC3)cc2O[C@@H]1CN(C)Cc1ccccc1,106% (active)
15,CO[C@H](CN(C)S(=O)(=O)c1ccc(Cl)cc1)[C@@H](C)CN(Cc1ccccc1Cl)[C@H](C)CO,74% (active)
16,CCCN(C)C[C@H]1Oc2cc(C#CC3CCCC3)ccc2S(=O)(=O)N([C@H](C)CO)C[C@@H]1C,105% (active)
17,C[C@@H]1CN([C@H](C)CO)C(=O)c2cc(NC(=O)Nc3ccc(F)cc3)ccc2O[C@@H](C)CCCCO[C@@H]1CN(C)CC1CCCCC1,102% (active)
18,C[C@@H]1CCCCO[C@@H](CN(C)CC2CC2)[C@H](C)CN([C@H](C)CO)C(=O)c2cc(NC(=O)C3CCCCC3)ccc2O1,-28.9%
19,O=C(Nc1cccc(F)c1)N1CCCCN2[C@H](CO)[C@H](c3ccc(C#CC4CC4)cc3)[C@@H]2C1,22.3%
20,COc1ccc(CN(C)C[C@H]2Oc3ccc(NS(=O)(=O)c4ccc(Cl)cc4)cc3CC(=O)N([C@@H](C)CO)C[C@H]2C)cc1,36.9% (active)
21,O=C(C[C@@H]1C[C@@H]2c3cc(NC(=O)c4ccc5c(c4)OCO5)ccc3O[C@@H]2[C@@H](CO)O1)NCc1ccc(Cl)cc1,14.5%

row,Compound,inhibition
1,CC(C)CC#Cc1cnc2c(c1)C(=O)N([C@@H](C)CO)C[C@@H](C)[C@H](CN(C)C(=O)Cc1ccncc1)O2,36.6% (active)
2,CC(C)C#Cc1ccc2c(c1)O[C@H](CN(C)Cc1ccccc1)[C@H](C)CN([C@@H](C)CO)S2(=O)=O,106% (active)
3,Cc1ccc(-c2ccc([C@H]3[C@H](CO)N4CCCCN(Cc5cncnc5)C[C@@H]34)cc2)cc1,64.8% (active)
4,COc1ccccc1C#Cc1ccc([C@H]2[C@H](CO)N3CCCCN(C(=O)C4CCC4)C[C@@H]23)cc1,105% (active)
5,C[C@@H]1CN([C@H](C)CO)C(=O)c2cc(NC(=O)Nc3ccc(F)cc3)ccc2O[C@@H](C)CCCCO[C@H]1CN(C)Cc1ccc(Cl)c(Cl)c1,81.1% (active)
6,O=C(c1ccccc1F)N1C[C@H]2[C@@H](c3ccccc31)[C@@H](CO)N2C(=O)c1ccc(F)cc1,9.61%
7,COc1ccc(S(=O)(=O)Nc2ccc3c(c2)C(=O)N([C@H](C)CO)C[C@H](C)[C@H](CN(C)Cc2ccc(C(F)(F)F)cc2)O3)cc1,97.6% (active)
8,C[C@H](O)C#Cc1ccc([C@@H]2[C@H]3CN(S(=O)(=O)c4ccccc4)CCCCN3[C@H]2CO)cc1,25.4%
9,C/C=C/c1ccc([C@H]2[C@H]3CN(S(=O)(=O)c4ccccc4)CCCCN3[C@H]2CO)cc1,87.7% (active)
10,COc1cccc(S(=O)(=O)N2CCCCN3[C@H](CO)[C@H](c4ccc(-c5ccncc5)cc4)[C@H]3C2)c1,36.2% (active)
11,Cc1ccc(S(=O)(=O)N(C)C[C@H]2OCCCC[C@H](C)Oc3ccc(NC(=O)Cc4ccccc4)cc3C(=O)N([C@@H](C)CO)C[C@@H]2C)cc1,-4.04%
12,C[C@@H]1CN([C@@H](C)CO)S(=O)(=O)c2ccc(/C=C/c3ccccc3)cc2O[C@H]1CN(C)Cc1ccccc1,72.5% (active)
13,OC[C@H]1[C@H](c2ccc(-c3cccc(F)c3)cc2)[C@@H]2CN(Cc3cncnc3)CCCCN12,31.7% (active)
14,Cc1cc(C(=O)Nc2cccc3c2O[C@@H](CN(C)Cc2ccc(C(=O)Nc4ccccc4N)cc2)[C@H](C)CN([C@@H](C)CO)C3=O)n(C)n1,10.2%
15,Cc1ccc(S(=O)(=O)N(C)C[C@@H]2Oc3c(NC(=O)c4nc5ccccc5s4)cccc3C(=O)N([C@H](C)CO)C[C@@H]2C)cc1,49% (active)
16,C[C@@H]1CN([C@H](C)CO)C(=O)c2cc(C#Cc3ccccn3)cnc2O[C@H]1CN(C)Cc1ccccc1,-11.5%
17,C[C@H]1CN([C@@H](C)CO)S(=O)(=O)c2ccc(C#CC3CCCC3)cc2O[C@@H]1CN(C)C(=O)c1cccc(F)c1,105% (active)
18,CCCNC(=O)N(C)C[C@@H]1Oc2ncc(C#Cc3ccccc3F)cc2C(=O)N([C@@H](C)CO)C[C@H]1C,41.6% (active)
19,C[C@@H]1CN([C@@H](C)CO)S(=O)(=O)c2ccc(C#Cc3ccc(F)cc3)cc2O[C@H]1CN(C)C(=O)c1ccccn1,92.1% (active)
20,CN(C)C(=O)c1ccc(-c2ccc([C@@H]3[C@H](CO)N4CCCCN(S(C)(=O)=O)C[C@@H]34)cc2)cc1,6.63%
21,O=S(=O)(Cc1ccccc1)N1CCCCN2[C@@H](CO)[C@@H](c3ccc(-c4ccc(F)cc4)cc3)[C@@H]2C1,105% (active)

row,Compound,inhibition
1,CC(C)NC(=O)N(C)C[C@H]1OCc2cn(nn2)CCCC(=O)N([C@@H](C)CO)C[C@H]1C,-9.15%
2,C[C@H](CO)N1C[C@H](C)[C@H](CN(C)Cc2ccc(-c3ccccc3)cc2)Oc2ccc(NC(=O)Nc3ccc(F)cc3)cc2CC1=O,103% (active)
3,O=C(NCc1ccccn1)[C@@H]1[C@@H](CO)[C@@H]2Cn3c(ccc(/C=C/c4ccccc4)c3=O)[C@H]1N2CC1CC1,47.4% (active)
4,C[C@@H]1CN([C@@H](C)CO)S(=O)(=O)c2ccc(C#Cc3ccc(F)cc3)cc2O[C@H]1CN(C)S(C)(=O)=O,64.1% (active)
5,CN1C(=O)c2cc(NC(=O)Nc3ccccc3F)ccc2OC[C@H]2O[C@H](CC(=O)NCc3ccc(-c4ccccc4)cc3)CC[C@H]21,23%
6,C[C@H](CO)N1C[C@H](C)[C@@H](CN(C)Cc2ccc(-c3ccccc3)cc2)Oc2ccc(NC(=O)CCC(F)(F)F)cc2CC1=O,105% (active)
7,C[C@H](CO)N1C[C@H](C)[C@@H](CN(C)Cc2ccncc2)Oc2cc(Br)ccc2S1(=O)=O,51.2% (active)
8,C[C@@H]1CN([C@H](C)CO)S(=O)(=O)c2ccc(C#CC3CCCC3)cc2O[C@@H]1CN(C)C(=O)Cc1ccncc1,85.1% (active)
9,O=C(C1CCC1)N1CCCCN2[C@H](CO)[C@H](c3ccc(-c4cccc(F)c4)cc3)[C@@H]2C1,1.34%
10,C[C@@H]1CCCCO[C@H](CN(C)Cc2ccc(Cl)c(Cl)c2)[C@H](C)CN([C@@H](C)CO)C(=O)c2cc(NC(=O)C3CCCCC3)ccc2O1,50.7% (active)
11,C[C@@H]1CN([C@@H](C)CO)S(=O)(=O)c2ccc(C#CCC3CCCC3)cc2O[C@H]1CN(C)C(=O)CC1CC1,104% (active)
12,COc1ccccc1C#Cc1ccc([C@@H]2[C@H](CO)N3CCCCN(C(=O)C4CCCC4)C[C@@H]23)cc1,103% (active)
13,C[C@H]1CN([C@@H](C)CO)S(=O)(=O)c2ccc(C#Cc3cccc(F)c3)cc2O[C@@H]1CN(C)S(=O)(=O)c1cn(C)cn1,77.2% (active)
14,COc1ccc(CCN(C)C(=O)C2CCCN(Cc3ccc(OC)c(OC)c3)C2)cc1OC (stereo not given),2.44%
15,COc1cccc(S(=O)(=O)N2CCCCN3[C@H](C2)[C@H](c2ccc(C#CC(C)C)cc2)[C@@H]3CO)c1,26.4%
16,C[C@@H]1CCCCO[C@H](CN(C)S(=O)(=O)c2cccs2)[C@H](C)CN([C@H](C)CO)C(=O)c2cc(NS(=O)(=O)c3ccc(F)cc3)ccc2O1,-27.9%
17,CC(=O)N(C)C[C@H]1Oc2cc(C#CCN(C)C)ccc2S(=O)(=O)N([C@@H](C)CO)C[C@@H]1C,16.1%
18,COc1ccc(-c2ccc([C@H]3[C@H]4CN(C(=O)c5ccc6c(c5)OCO6)CCCCN4[C@H]3CO)cc2)cc1,67.5% (active)
19,C[C@@H]1CN([C@@H](C)CO)C(=O)c2cc(C#CC3CCCCC3)cnc2O[C@H]1CN(C)S(=O)(=O)c1ccccc1,106% (active)
20,C[C@@H]1CN([C@@H](C)CO)C(=O)c2cc(NC(=O)Cc3ccccc3)ccc2O[C@@H]1CN(C)Cc1ccc(Oc2ccccc2)cc1,104% (active)
